Measurements reported in article PMC4336329 (PLoS ONE, 2015).
Screen size: about 310,000 compounds; about 14,000 (4.5%) showed an effect of 50% or more. Effects have a minus sign here. The list comes from a sample in which strong results are over-represented; it also holds similar structures and randomly drawn compounds.

molecular target: human ether-à-go-go-related gene (hERG) potassium channel (human, UniProt Q12809); assay: primary screen, population patch clamp on CHO cells stably expressing hERG; higher = less effect of the substance
Sequence (Q12809 whole entry, looked up): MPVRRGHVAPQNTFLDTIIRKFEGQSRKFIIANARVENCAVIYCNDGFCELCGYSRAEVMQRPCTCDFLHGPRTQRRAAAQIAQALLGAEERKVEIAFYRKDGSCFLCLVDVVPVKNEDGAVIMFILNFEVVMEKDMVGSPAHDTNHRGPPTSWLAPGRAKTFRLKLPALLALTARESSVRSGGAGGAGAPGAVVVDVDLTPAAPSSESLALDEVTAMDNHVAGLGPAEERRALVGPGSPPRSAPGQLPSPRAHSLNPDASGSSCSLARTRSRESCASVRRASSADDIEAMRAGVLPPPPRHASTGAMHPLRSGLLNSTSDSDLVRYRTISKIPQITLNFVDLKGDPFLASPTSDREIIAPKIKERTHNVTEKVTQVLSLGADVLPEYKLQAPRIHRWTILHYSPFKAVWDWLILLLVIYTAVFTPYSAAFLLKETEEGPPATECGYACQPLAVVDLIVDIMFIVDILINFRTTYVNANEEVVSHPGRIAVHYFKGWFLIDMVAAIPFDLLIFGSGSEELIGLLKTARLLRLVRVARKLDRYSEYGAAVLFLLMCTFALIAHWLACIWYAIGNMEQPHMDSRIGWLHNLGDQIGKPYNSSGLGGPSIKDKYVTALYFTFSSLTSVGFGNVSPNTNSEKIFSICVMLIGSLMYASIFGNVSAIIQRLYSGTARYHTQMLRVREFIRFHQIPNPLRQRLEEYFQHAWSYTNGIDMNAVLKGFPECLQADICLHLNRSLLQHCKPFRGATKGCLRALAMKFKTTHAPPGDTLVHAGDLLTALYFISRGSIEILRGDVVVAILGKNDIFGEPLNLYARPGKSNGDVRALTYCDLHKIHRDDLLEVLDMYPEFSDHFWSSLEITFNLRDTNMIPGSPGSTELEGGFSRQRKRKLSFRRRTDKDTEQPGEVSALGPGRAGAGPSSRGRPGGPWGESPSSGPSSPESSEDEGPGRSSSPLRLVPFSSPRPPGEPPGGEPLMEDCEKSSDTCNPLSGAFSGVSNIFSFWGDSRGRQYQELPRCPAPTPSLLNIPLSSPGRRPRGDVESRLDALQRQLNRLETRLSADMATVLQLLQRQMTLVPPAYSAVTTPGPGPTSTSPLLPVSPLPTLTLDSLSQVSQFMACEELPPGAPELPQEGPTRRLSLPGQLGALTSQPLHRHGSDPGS
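Note: peak tail current of the secondary pulse compared with the same well before compound.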

Row | SMILES | hERG current change (%, negative = inhibition) at 10uM [%]
1 | OCC1(CCCc2ccccc2)CCN(Cc2ccc(F)cc2)CC1 | -72.9
2 | O=C(OCC(=O)N(CCc1ccccc1)Cc1ccccc1)c1cc(S(=O)(=O)N2CCOCC2)ccc1F | -10.8
3 | Cc1nn(C2CCS(=O)(=O)C2)c(Cl)c1/C=C/C(=O)OCC(=O)N(C)C (centres unmarked) | 11.3
4 | C=CC[C@]12C[C@@H](OC)C(=O)C=C1O[C@@H](c1ccc(OC)c(OC)c1)[C@H]2C | 14.5
5 | Cc1cc(C)cc(NC(=O)C(=O)NCCc2c[nH]c3ccccc23)c1 | 14.9
6 | Cn1c(=O)c(=O)n(C)c2cc(S(=O)(=O)CCC(=O)NCc3ccccc3)ccc21 | 20
7 | Cc1cc(NC(=O)CSc2nc(-c3cccs3)nc3ccccc23)no1 | 14.7
8 | Cc1ccc(CCNC(=O)C2CC(c3ccccc3[N+](=O)[O-])=NO2)cc1 (centres unmarked) | -20.7
9 | CCN(CC)S(=O)(=O)c1cc(C)ccc1SC | 12.1
10 | Clc1ccc(CN=C2Nc3ccccc3CS2)cc1 | 14.9
11 | COc1ccc2c(c1)[nH]c1c(Cl)ncnc12 | 3.14
12 | Cc1ccc(CNC(=O)C2CCC(=O)N(CCc3ccc(Cl)cc3)C2)s1 (centres unmarked) | -69.4
13 | CC(=O)C1=C(O)C(=O)N(c2ccc(Br)cc2)C1c1cccc([N+](=O)[O-])c1 (centres unmarked) | 24.5
14 | CCC1CCCCN1Cc1ccc(CNC(=O)CCc2nnc3ccc(N4CCCCC4)nn23)o1 (centres unmarked) | 18.2
15 | CCOc1cccc(C(=O)NC(=S)Nc2ccc(N3CCN(CC)CC3)cc2)c1 | -72.1
16 | O=C(O)c1ccc(/C=C/c2nc3ccccc3c(=O)[nH]2)cc1 | 17.5
17 | Fc1ccc(CNc2ccc(N3CCN(Cc4ccccc4)CC3)cc2)cc1 | -30.1
18 | COCCn1c(SCC(=O)Nc2sc(C)c(C)c2C#N)nnc1C(C)C | -3.62
19 | COc1ccc(C(=O)N2CCCC(c3nc(-c4ccc(C)o4)no3)C2)cc1OC (centres unmarked) | -8.29
20 | COc1ccc(C2C(C(=O)OCC(=O)Nc3ccc(C)cc3)CCC(=O)N2c2ccc(OC)cc2)cc1 (centres unmarked) | -62.4
21 | COc1ccc(CNC(=O)C[C@H]2C(=O)N(C3CCCCC3)C[C@@H]2Cc2ccccc2)cc1 | -5.71
22 | Cc1csc2nc(O)c(C(=O)NCCCc3ccccc3)c(=O)n12 | -20
23 | CCCCNC(C(=O)Nc1cccc(S(=O)(=O)N2CCOCC2)c1)c1ccccc1 (centres unmarked) | -50.7
24 | FC(F)(F)c1cccc(N2CCN(C3CC4CCC3C4)CC2)c1 (centres unmarked) | -1.68
25 | CCCC1CC(C)(/C(C)=N\NC(N)=S)OC1=O (centres unmarked) | 12.4
26 | CC1(OC(=O)C2CCCC2)C(=O)C=C2C=C(c3ccsc3)N(Cc3ccccc3)C=C2C1=O (centres unmarked) | -52.5
27 | Cc1ccccc1NC(=O)C(C)N1C(=O)c2ccccc2C1=O (centres unmarked) | 14.7

Row | SMILES | hERG current change (%, negative = inhibition) at 10uM [%]
28 | Cc1ccc(NC(=O)CCNS(=O)(=O)c2ccc3[nH]c(=O)oc3c2)cc1C | 9.43
29 | COc1ccc2c(C(=O)CN(C)C3CCCCC3)c[nH]c2c1 | 9.09
30 | COc1ccc(C(=O)Nc2ccnn2C2CCN(C(=O)c3cccnc3)CC2)cc1 | 12.3
31 | CCO.CCOC(=O)c1c(-c2ccccc2)oc2ccc(OC(C)C(=O)O)cc12 (centres unmarked) | -15
32 | CCc1ccccc1N/N=C(/C)c1c(O)cc(C)oc1=O | -1.91
33 | COc1cc(NS(=O)(=O)c2ccc(N/C=C(\C#N)c3nc4cc(Cl)ccc4o3)cc2)nc(OC)n1 | -7.44
34 | CCOc1ccc(N(CC(=O)NC2CCCCC2)C(=O)CCCC(=O)Nc2ccccn2)cc1 | -0.443
35 | Cc1ccc(C(C)C)c(OCCCN2CCc3ccccc3C2)c1.Cl | -70.1
36 | Cn1c(=O)c2c(ncn2CCOc2ccc(F)cc2)n(C)c1=O | 12.3
37 | NC(=O)NC(=O)CSc1ccccc1 | 17.1
38 | COc1ccc(C(=O)OCc2c(C)noc2C)cc1 | 12.9
39 | O=C(CN1C(=O)c2ccc([N+](=O)[O-])cc2C1=O)Nc1cc(S(=O)(=O)N2CCOCC2)ccc1Cl | -60.8
40 | COc1cc(Cl)c(CN2CCC(CCC(=O)NC3CC3)CC2)cc1OC | -66.2
41 | CCCCCn1c(=N)n(CC(O)COc2ccccc2OC)c2ccccc21 (centres unmarked) | -75.9
42 | Cc1noc(C)c1-c1nnc(-c2ccc(C(F)(F)F)cc2)o1 | 4.76
43 | CC(=O)N(C)c1ccc(NC(=O)c2cnn(C)c2)cc1 | 3.39
44 | CCOC(=O)c1ccc(NC(=O)C2CCN(S(=O)(=O)c3c(C)nn(C)c3C)CC2)cc1 | -28.3
45 | O=C(COc1ccccc1)N1CCN(C(=O)c2ccco2)CC1 | -8.03
46 | FC(F)(F)c1ccccc1N1CC1c1ccncc1 (centres unmarked) | 13.3
47 | O=C(CN1CCN(S(=O)(=O)N2CCCCC2)CC1)Nc1cc(Cl)ccc1Cl | 10.7
48 | CC(=O)OC1(c2ccccc2)CCN(C)CC1(C)C.Cl (centres unmarked) | 35.4
49 | CC1CCCN(c2ncnc3c2cnn3-c2ccccc2)C1 (centres unmarked) | -1.2
50 | CC(C)n1c(SCC(=O)Nc2ccc(F)cc2)nnc1C1CC1 | -50.1
51 | CCOC(=O)C1=C(c2ccccc2)NC(N)=NC1c1ccc(OCc2ccc(Cl)cc2)c(OC)c1 (centres unmarked) | -36.8
52 | Cn1c(N)c(C(=O)NCc2ccccc2Cl)sc1=S | 18
53 | Cc1cccc(N2CCN(C(=O)c3cc4c(=O)n(C)c5ccccc5c4n3C)CC2C)c1 (centres unmarked) | -16
